Experimental data reported in publication PMC4336329 (PLoS ONE, 2015).
Hit rate of the full screen: of about 310,000 compounds, about 14,000 (4.5%) showed an effect of 50% or more. The effect is printed as a negative number. The sample as a whole holds a higher share of strong results than the screen did.

molecular target: human ether-à-go-go-related gene (hERG) potassium channel (human, UniProt Q12809); assay: primary screen, population patch clamp on CHO cells stably expressing hERG; higher = less effect of the substance
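Also: peak tail current of the secondary pulse compared with the same well before compound.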

Chain of human ether-à-go-go-related gene (hERG) potassium channel (Q12809 whole entry, looked up): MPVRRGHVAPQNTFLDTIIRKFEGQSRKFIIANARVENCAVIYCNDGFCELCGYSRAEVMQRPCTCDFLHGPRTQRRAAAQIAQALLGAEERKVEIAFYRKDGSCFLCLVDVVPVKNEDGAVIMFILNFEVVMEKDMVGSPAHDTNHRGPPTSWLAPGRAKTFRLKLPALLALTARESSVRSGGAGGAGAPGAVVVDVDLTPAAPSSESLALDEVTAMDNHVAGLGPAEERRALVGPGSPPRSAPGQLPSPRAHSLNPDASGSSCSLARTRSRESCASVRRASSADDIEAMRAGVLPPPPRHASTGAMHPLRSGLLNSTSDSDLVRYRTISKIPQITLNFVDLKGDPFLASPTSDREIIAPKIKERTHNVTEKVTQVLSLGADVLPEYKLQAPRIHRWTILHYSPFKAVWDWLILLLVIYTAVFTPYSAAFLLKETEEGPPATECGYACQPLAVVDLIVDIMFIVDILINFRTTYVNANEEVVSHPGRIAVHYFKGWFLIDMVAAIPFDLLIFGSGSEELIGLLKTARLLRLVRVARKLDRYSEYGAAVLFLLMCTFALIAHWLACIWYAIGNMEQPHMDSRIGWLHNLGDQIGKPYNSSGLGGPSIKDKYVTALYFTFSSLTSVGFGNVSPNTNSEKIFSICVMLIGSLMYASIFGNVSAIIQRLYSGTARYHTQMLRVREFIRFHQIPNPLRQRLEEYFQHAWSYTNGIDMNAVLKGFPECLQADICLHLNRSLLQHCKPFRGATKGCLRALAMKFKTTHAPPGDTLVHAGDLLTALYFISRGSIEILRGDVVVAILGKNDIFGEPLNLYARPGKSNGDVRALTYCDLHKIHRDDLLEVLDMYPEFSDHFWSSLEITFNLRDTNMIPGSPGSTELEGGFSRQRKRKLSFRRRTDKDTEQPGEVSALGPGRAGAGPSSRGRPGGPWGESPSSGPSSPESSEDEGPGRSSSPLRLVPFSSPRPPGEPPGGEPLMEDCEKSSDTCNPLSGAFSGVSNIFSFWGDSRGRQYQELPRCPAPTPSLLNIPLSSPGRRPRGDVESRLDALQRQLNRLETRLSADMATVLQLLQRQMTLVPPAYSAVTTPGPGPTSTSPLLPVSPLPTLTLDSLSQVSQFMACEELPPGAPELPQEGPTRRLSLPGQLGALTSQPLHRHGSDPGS

SMILES	hERG current change (%, negative = inhibition) at 10uM
CC1=C(C(=O)Nc2ccccn2)C(c2ccc(F)cc2)n2ncnc2N1 (stereo not drawn)	-13.1%
Nc1nnc(SCC(=O)Nc2ccc(Cl)c(C(=O)O)c2)s1	19.8%
O=C(O)CC1Sc2nnc(COc3ccc(Cl)cc3)n2N=C1c1ccccc1 (stereo not drawn)	21.2%
Cc1ccc(CN2CCN(/N=C/c3cccs3)CC2)cc1	-38%
O=C(Nc1ccc(Br)cn1)c1cccc2ccccc12	12.2%
O=C(O)CC(c1ccc(Cl)cc1)N1C(=O)CCC1=O (stereo not drawn)	-7.96%
CCOC(=O)c1ccc2ncc(C(=O)OCC)c(NCc3ccco3)c2c1	-24.7%
CCCCN(C1CCS(=O)(=O)C1)S(=O)(=O)c1cccs1 (stereo not drawn)	-7.11%
Cl.O=C(Nc1cccc(C(F)(F)F)c1)c1cccnc1N1CCN(c2ccccc2)CC1	7.25%
CCCC(c1nnnn1C(C)(C)CC)N1CCN(C2CCCC2)CC1.Cl (stereo not drawn)	-35.3%
O=C(COC(=O)C1CC1)Nc1nc(-c2ccc(F)c(F)c2)cs1	4.93%
COc1ccc(S(=O)(=O)N(C)C)cc1NC(C)C(=O)Nc1cccc(C#N)c1 (stereo not drawn)	-23.5%
CCOC(=O)C1CCCN(C(=O)/C=C/c2cccc([N+](=O)[O-])c2)C1 (stereo not drawn)	-41.8%
O=C(O)C(=O)O.c1ccc(COc2ccc(OCCCN3CCCCC3)cc2)cc1	-78.3%
COc1cc(C)c(CN2CCC(Oc3ccc(C(=O)N4CCCC4)cc3)CC2)cc1C	-43.1%
O=C(NCCc1nnc2ccc(NCc3ccccc3Cl)nn12)c1ccccc1	10.4%
CC(C)Cc1ccc(CN2CCCC(NC(=O)CCn3cnnn3)C2)cc1 (stereo not drawn)	-46.2%
COc1ccc(C2(C(=O)Nc3ccccc3)CCOCC2)cc1	-14.2%
COc1ccc(C2=NS(=O)(=O)N(C)C(C(=O)Nc3ccc(F)cc3F)=C2)cc1	10.1%
Cn1c(SCC(=O)Nc2ccccc2)nnc1C(F)(F)F	32.6%
CC1CCc2sc(C(=O)Nc3ccc(N4CCOCC4)cc3)cc2C1 (stereo not drawn)	11.6%
CCOc1ccccc1-c1nnc(CS(=O)(=O)c2ccccc2)o1	-52.5%

SMILES	hERG current change (%, negative = inhibition) at 10uM
CN1CCN(Cc2cn(C)c3ccccc23)CC1CCO (stereo not drawn)	25.5%
CC1CCc2nn(CC(=O)NCCCN3CCCC3=O)cc2C1 (stereo not drawn)	10.2%
CC(=NCc1cccnc1)c1c(O)n(-c2ccc(C)cc2)c(=O)[nH]c1=O	-8.92%
N/C(=N\[N+](=O)[O-])N1CCN(C(=O)c2ccccc2)CC1	24.8%
CCn1c(SCc2ccc(F)cc2)nnc1-c1nn(-c2ccccc2)ccc1=O	-35.1%
CCC(C)c1ccc(NC(=O)CC(C)=O)cc1 (stereo not drawn)	4.93%
CCN(CC)CCNC(=O)C(C)c1nn(C)c(=O)c2ccccc12 (stereo not drawn)	8.67%
Cc1ccc(S(=O)(=O)N2CCOCC2)cc1C(=O)Nc1cccc(S(=O)(=O)N2CCCC2)c1	-38.3%
CC1CCN(c2ccc3nnc(CCC(=O)NC(C)C)n3n2)CC1	2.67%
O=C1c2ccccc2C(=O)C12OC2c1cccc2ccccc12 (stereo not drawn)	-69.2%
Cn1c(=O)c2c(ncn2CC(=O)N2CCN(c3ccc([N+](=O)[O-])cc3)CC2)n(C)c1=O	-72%
CCOC(=O)C(=O)NN=C(c1ccccc1)c1ccccc1	9.79%
Cc1c(CC(=O)N2CCN(C(=O)C3COc4ccccc4O3)CC2)c(=O)oc2cc(O)c(Cl)cc12 (stereo not drawn)	-52.4%
NC(=O)C1CCN(c2oc(/C=C/c3ccc(F)cc3)nc2S(=O)(=O)c2ccccc2)CC1	5.52%
CC(=O)N1CCN(CC(=O)Nc2ccccc2Sc2ccc(Cl)cc2)CC1	-78%
CC(O)CNCCCOc1ccccc1OCc1ccccc1.O=C(O)C(=O)O (stereo not drawn)	-36.7%
Cc1ccc(-n2c(-c3ccccc3)n[nH]c2=S)c(C)c1	7.9%
COc1ccc2cc(CN(C(=O)Nc3ccccc3OC)C3CCCC3)c(=O)[nH]c2c1	-46.9%
CC(C)N1C(=O)C2ON(c3ccccc3)C(c3cccs3)C2C1=O (stereo not drawn)	-16.6%
CC(C(=O)N1CCN(c2ccc([N+](=O)[O-])cc2)CC1)N1C(=O)C2CC=CCC2C1=O (stereo not drawn)	-72.2%
COc1ccc(CN2CCN(c3ncccn3)CC2)c(C)c1C	-35.9%
O=C(NCc1ccccc1Cl)C1CCN(S(=O)(=O)c2ccc(-n3cnnn3)cc2)CC1	-27.3%

SMILES	hERG current change (%, negative = inhibition) at 10uM
CCN(CC)c1ccc(/C=C(/C#N)C(=O)NCc2ccccc2)o1	2.6%
CCC1(C)NC(=O)N(CC(=O)N2CCC(Cc3ccccc3)CC2)C1=O (stereo not drawn)	3.65%
COc1ccc(CNS(=O)(=O)c2c(C)[nH]c(C)c2C(=O)N2CCCC2)cc1	17.6%
c1ccc(CSc2nnc(-c3ccccn3)n2-c2ccccc2)cc1	-10.6%
COCCCNC(=S)N1CCN(c2ccc([N+](=O)[O-])cc2)CC1	-68%
CC(=O)Nc1c(C(=O)c2ccccc2)oc2ccccc12	-10.3%
O=C(Nc1ccccc1)Nc1ccccc1-n1ccnc1	-18.2%
Cc1ccc(C)c(N2CCN(CCCNC(=O)Cn3cc4c(n3)CCCCC4)CC2)c1	-69.3%
Cc1ccc(C)n1NC(=O)c1ccco1	14.8%
COc1nnc(-c2ccc(N3CCOCC3)c(NC(=O)C3CCCCC3)c2)c2ccccc12	-37.3%
CC(C)C(=O)c1cn(Cc2ccc(C#N)cc2)c2ccccc12	-75.6%
CC(C)(CNC(=O)c1ccc(Cl)c(S(=O)(=O)N2CCc3ccccc3C2)c1)N1CCOCC1	-50.3%
Cc1ccccc1OCC(=O)NCC1CCCO1 (stereo not drawn)	13.3%
COc1ccc2c(=O)c3c(=O)n(-c4ccc(C)cc4)c(-c4ccccc4)nc3oc2c1	6.84%
O=C(O)c1ccc(COCC(F)(F)C(F)F)o1	16%
CCOC(=O)/C=C1\SCC(=O)N1CC(=O)NC(c1ccccc1)c1ccccc1	-52.2%
CC(C)c1nc(SCc2ccccn2)c2c(=O)n(C)c(=O)n(C)c2n1	5.32%
COc1cc2nc(/C=C/c3cc(OC)c(OC)c(OC)c3)sc2cc1SC	5.92%
Cc1c(C(=O)N2CCN(c3ccccc3F)CC2)sc2ncn(CC(=O)N3CCOCC3)c(=O)c12	-3.64%
O=C(NCCCN1CCOCC1)c1ccc(Sc2ccc(F)cc2)c([N+](=O)[O-])c1	-33.3%
CC(=O)Nc1cccc(-c2nnc3c4ccccc4c(C)nn23)c1	-0.564%
COc1ccc(NC(C)=O)cc1NC(=O)CN1CCN(CC(=O)Nc2ccccc2Cl)CC1	-53.3%

SMILES	hERG current change (%, negative = inhibition) at 10uM
CSc1nnc2ccc(-c3cccs3)nn12	-8.27%
O=C1CC2(CCN(C(=O)c3ccc(Br)cc3)CC2)Oc2ccccc21	-73.5%
Cc1ccc(S(=O)(=O)NNC(=O)c2sccc2-n2cccc2)cc1	-21.7%
O=C(O)C(=O)O.O=C(c1cccc(F)c1)N1CCN(Cc2cccc(Br)c2)CC1	-48.6%
CCS(=O)(=O)Nc1ccc(C2=NN(C(=O)c3ccccc3)C(c3cccs3)C2)cc1 (stereo not drawn)	4.84%
COc1ccc(-c2cc(C(=O)NCCCN3CCCC3=O)c3ccccc3n2)cc1OC	-64.7%
CN(C)/C=C/C(=O)c1ccc(N2CCN(c3ncc(C(F)(F)F)cc3Cl)CC2)cc1	-6.08%
COCCn1c(COc2ccc(C)cc2)nc2ccccc21	-11.9%
COc1cccc(CNC(=O)C(=O)N2CCC3(CC2)OCCN3S(=O)(=O)c2ccc(C)cc2)c1	-57%
O=C(COc1ccc(F)cc1)NCC1(N2CCOCC2)CCCCC1	-27.9%
Cc1ccc(Cn2nnnc2CN2CCC(NC(=O)C(C)(C)C)CC2)cc1.Cl	0.395%
COc1cc(/C=N/NC(=O)c2ccc(Cn3cc([N+](=O)[O-])cn3)o2)cc(Br)c1O	-77.5%
Cc1cccc(NC(=O)CN2CCN(C(=O)c3cccc(-n4cnnn4)c3)CC2)c1C	-41.5%
CC(C)N(C(=O)Cn1c(SCC(=O)NCc2ccc3c(c2)OCO3)nc2ccccc21)C(C)C	-34.1%
O=C(c1cc(-c2ccccc2Cl)on1)N1CCN(C(=O)c2ccco2)CC1	-44.2%
N#CC(C(=O)NC1CC1)c1nc2ccccc2nc1N1CCCC1 (stereo not drawn)	-7.63%
O=C(O)CSc1ccnc2cc(Cl)ccc12	16.2%
Cc1ccccc1N1CCN(S(=O)(=O)c2ccccc2)CC1	0.732%
CC(C)c1ccc(/C=C/C(=O)NCCCN2CCOCC2)cc1	-39%
CC1(CCc2ccc3c(c2)OCO3)NC(=O)c2ccccc2N1 (stereo not drawn)	-7.78%
O=C(CCCC1=NS(=O)(=O)c2ccccc2N1)N1CCN(c2ccc(Cl)cc2)CC1	-61.1%
